Test results taken from PubChem BioAssay (NCI).
This is part of a sample that, as a whole, favours compounds with a hit. Of some 83,000 tested, about 20% had one in any assay.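 Negative percent growth values reflect cell death: -40 means 40% of the cells present at the start died, and -100 means all died.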 A number with no mark means an inactive call. Active and inactive are the calls of the source. Rule for the calls: active = growth percent below 10; inactive = the rest.

What was measured:
Experiment in all cases: NCI-60 one-dose screen, 48 h (100 = growth as untreated, 0 = no growth, -100 = all killed)
Settings in all cases: 10 µM
[1] = system: RPMI-8226 leukemia
[2] = system: OVCAR-8 ovarian
[3] = system: OVCAR-5 ovarian
[4] = system: OVCAR-4 ovarian
[5] = system: SK-OV-3 ovarian
[6] = system: IGROV1 ovarian
[7] = system: OVCAR-3 ovarian
[8] = system: HS 578T breast
[9] = system: NCI/ADR-RES ovarian
[10] = system: T-47D breast
[11] = system: BT-549 breast
[12] = system: MDA-MB-435 melanoma
[13] = system: SW-620 colon
[14] = system: MCF7 breast
[15] = system: HCT-116 colon
[16] = system: HCC-2998 colon
[17] = system: KM12 colon

SMILES	growth [1]	growth [2]	growth [3]	growth [4]	growth [5]	growth [6]	growth [7]	growth [8]	growth [9]	growth [10]	growth [11]	growth [12]	growth [13]	growth [14]	growth [15]	growth [16]	growth [17]
CNc1ncc(-c2ccc(C(F)(F)F)cc2)c(NC2CCCCCC2)n1	32.1%	84.2%	88.8%	70.1%	83%	63.9%	78.2%	99.6%	65.2%	45.8%	90.9%	89.8%	77.4%	67.6%	56%	91.1%	74.1%
CC(=O)c1nc2ccccc2n1CCNC(N)=O	32%	85.1%	97.5%	93.1%	91.5%	88.9%	82.7%	68.9%	101%	67.8%	74.4%	-13.7% (active)	57.6%	52.4%	37.2%	95.8%	66.4%
COc1ccc2c(c1)O/C(=C\c1ncc([N+](=O)[O-])n1C)C2=O	-1.22% (active)	-20.8% (active)	-14.7% (active)	-11.6% (active)	-15.9% (active)	-25% (active)	-24.8% (active)	-21.1% (active)	1.07% (active)	76.5%	-36.8% (active)	-78.1% (active)	-20.8% (active)	1.94% (active)	0.959% (active)	-58.8% (active)	-37.7% (active)
Clc1ccc2c(NCCCNc3nccc(Nc4ccc(Br)cc4)n3)ccnc2c1	-59.9% (active)	-65.2% (active)	15.3%	-9.2% (active)	-44.1% (active)	24.2%	-22.8% (active)	-56% (active)	0.467% (active)	-56.2% (active)	4.45% (active)	-88.3% (active)	-74.4% (active)	-98.8% (active)	-97.5% (active)	-91.4% (active)	-48.6% (active)
NC(=O)c1ccc(-c2cccc3c(=O)nc(N4CCOCC4)oc23)cc1	104%	101%	96.8%	90.5%	103%	103%	99.4%	97.2%	97.3%	87.8%	98.1%	107%	104%	90.3%	104%	101%	97.6%
O=C(Nc1cccc(-n2cc(-c3ccncc3)c(-c3ccc(O)c(Cl)c3)n2)c1)Nc1cccc(C(F)(F)F)c1	-29.4% (active)	-49.9% (active)	38.1%	2.73% (active)	4.94% (active)	-1.92% (active)	-6.21% (active)	-4.27% (active)	11.4%	-23.6% (active)	13.3%	-35.3% (active)	13.2%	-6.1% (active)	5.24% (active)	20.4%	-14.7% (active)
c1ccc2c(c1)oc1c3cccnc3ccc21	97.1%	99.7%	100%	83%	87.7%	54.4%	106%	93.1%	99.7%	39%	79.7%	110%	100%	13%	84.4%	92.7%	98.9%
CCCCCCN(CCCCCC)CC(O)c1ccc2c3c(cccc13)CC2 (stereo unspecified)	27.5%	68.4%	48.9%	72.4%	69.9%	39.4%	80.6%	69.1%	56.5%	30.2%	62.8%	42.9%	19.2%	54.2%	17.4%	20.3%	58%
O=C1/C(=C/c2ccc([N+](=O)[O-])s2)Oc2ccccc21	0.673% (active)	2.43% (active)	-56.7% (active)	-86.7% (active)	12.3%	-72.5% (active)	-60.8% (active)	25.7%	12.3%	2.78% (active)	-83.2% (active)	-58.1% (active)	-61.3% (active)	1.53% (active)	-45.4% (active)	-71.4% (active)	-58.9% (active)
CCN(CC)CCCC(C)Nc1ccc2ccc(Cl)cc2n1 (stereo unspecified)	97.3%	94.4%	102%	116%	104%	101%	97.8%	90.8%	98%	93.1%	96.2%	109%	97.9%	99.6%	92.2%	92.8%	104%
Clc1ccccc1N=Cc1ccc2c(c1)OCO2	96.2%	103%	105%	104%	108%	111%	116%	117%	106%	109%	78.2%	99.8%	114%	90.5%	103%	103%	98.8%
Cc1ccc(NC(=O)Nc2c(Cl)cccc2Cl)cn1	62.9%	111%	119%	135%	116%	85.9%	106%	97.8%	105%	96.8%	118%	38.3%	127%	91.8%	104%	104%	105%
CN(C)CCOc1nc2ccccc2c2c1-c1ccc(Cl)cc1C2=O	-23.4% (active)	2.21% (active)	18.3%	-6.28% (active)	11.5%	-27.9% (active)	-21.4% (active)	-13.3% (active)	-6.87% (active)	11.9%	52.1%	-41.6% (active)	-60.8% (active)	-38.7% (active)	1.69% (active)	-53.6% (active)	-45.2% (active)
COc1ccc2c(c1)C(=O)c1c-2c(OCCN2CCCCC2)nc2ccc(OC)cc12	16.4%	18.6%	63.6%	41.9%	34.5%	4.11% (active)	22%	57.8%	26%	36.6%	51.3%	23.9%	8.07% (active)	9.47% (active)	7.15% (active)	39.8%	29.2%
COc1ccc(-c2nc3ncccn3c2-c2nnc(-c3ccc(F)cc3)o2)cc1	95.9%	92.4%	98.1%	96.6%	107%	110%	103%	96%	93.7%	98.2%	99.7%	107%	105%	92.7%	99.3%	104%	104%
COC(=O)C1=NNC(=S)N(c2cc(C)[nH]n2)C(=O)C1	98.5%	101%	108%	104%	97.9%	99.9%	108%	105%	99%	90.2%	107%	99.4%	102%	96%	99.2%	93.6%	102%
O=C(c1ccc(Cl)cc1Cl)N1CCOCC1	95.9%	104%	96%	98.9%	98.5%	105%	109%	107%	96.5%	92.3%	92.3%	104%	102%	97.6%	93.8%	106%	110%
COc1ccc(Nc2cc(C)nc(NCCCNc3ccnc4cc(Cl)ccc34)n2)cc1	-58.8% (active)	-8.6% (active)	18.3%	4% (active)	-25.3% (active)	29.7%	-82.1% (active)	-53.9% (active)	29%	-94.7% (active)	-82.9% (active)	-92.4% (active)	-56.7% (active)	-48.8% (active)	-96.6% (active)	-70% (active)	20%
